We go through 27 molecules from PubChem BioAssay AID868 (SRMLSC, 2007).

The whole screen tested about 190,000 compounds, of which about 3,500 (1.8%) were called active.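 How the source made its calls: active means inhibition above a set limit, 3 SD over mean compound inhibition (cut at about 8.4% in these data); inactive means the rest.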 The list comes from a sample in which actives are over-represented; it also holds similar structures and randomly drawn compounds.

The experiment in a line: inhibitors of the yeast RAM network, primary screen, dse1pr::URA3 reporter, 5-FOA selection (AID 868).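 Further: 0% = DMSO-only wells with no growth and 100% = 10 µM 1-NA-PP1 full growth; inhibition rescues growth on 5-FOA so higher OD means more RAM inhibition.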 Conditions: S. cerevisiae dse1pr::URA3 reporter, 5-FOA growth OD615, 2 d; at 50 µM; active compounds read high; analog-sensitive cbk1-as2 kinase mutant strain.
For the molecule `Cc1cccc(C(=O)N2CCC(c3nc4ccccc4s3)CC2)c1`, the inhibition is 0.14% (inactive).
With `CCOc1ccc(Cn2c(SCCCCC#N)nc3c2c(=O)n(C)c(=O)n3C)cc1OCC` the figure was 1.06% (inactive); with `O=C1OCC2=C1C(c1ccccc1)CC(=O)N2c1cccc(F)c1` (configuration not stated), 0.77% (inactive).
On to `CC(=O)c1ccc(S(=O)(=O)Nc2ccc(C(=O)NCC(c3ccccc3)N(C)C)cc2)cc1` (configuration not stated), for which the inhibition was 1.76% (inactive).
As for `O=C(NCc1cccs1)C(=O)NCC1OCCCN1S(=O)(=O)c1ccc(F)cc1` (configuration not stated), the inhibition is 3.25% (inactive).
With `CCc1ccc(NC(=O)C(C)OC(=O)/C=C/c2cccc([N+](=O)[O-])c2)cc1` (configuration not stated) the figure was 2.92% (inactive).
With `O=C(NCCOc1ccccc1Cl)C(=O)Nc1ccccc1` the figure was 4.17% (inactive); with `CCc1ccc(/C=C2\SC(N3CCOCC3)=NC2=O)cc1`, 2.12% (inactive).
In the case of `S=C(NCc1ccc(Cl)cc1)NC1CCCCC1`, the inhibition is 10.9% (active).
With `CCN1CCN(C(=O)c2ccc(CN(c3ccc(C)c(C)c3)S(C)(=O)=O)cc2)CC1` the figure was 0.38% (inactive); with `COc1ccc(Cl)cc1NC(=O)NC(C)C(C)(C)C` (configuration not stated), 12.8% (active); with `C=CCn1c(SCC(=O)CC(=O)OCC)nc2cc(C(=O)N3CCC(C(N)=O)CC3)ccc2c1=O`, 2.99% (inactive).
As for `O=C(NNC(=S)NCc1ccccc1)c1ccc(OC(F)F)cc1`, the inhibition was 1.5% (inactive).
The value for `CC(NC(=S)NC1CCCCC1)C(c1ccccc1)N1CCOCC1` (configuration not stated) was 0.28% (inactive).
With `N#CC(=C1CCCC1)c1nc(-c2ccc(Cl)cc2)cs1` the figure was 9.11% (active); with `O=C1c2cccc(OCC(=O)N3N=C(c4cccs4)CC3c3ccc(F)cc3)c2CCN1Cc1ccccc1` (configuration not stated), 9.86% (active).
As for `O=C(CSc1nnc2scc(-c3ccc(F)cc3)n12)NCc1ccco1`, the inhibition was 9.95% (active).
With `Cn1c(=NC(=O)c2ccc3c(c2)OCCO3)sc2cc(S(C)(=O)=O)ccc21` the figure was 3.99% (inactive).
For the molecule `NC(=O)COC(=O)c1cc(S(=O)(=O)N2CCN(c3ccccc3)CC2)ccc1Cl`, the inhibition was 5.02% (inactive).
With `CCc1c(C)sc(NC(=O)/C=C/c2ccc3c(c2)OCO3)c1C(=O)OC` the figure was 2.35% (inactive); with `CCOC(=O)NN1C(=O)c2ccccc2NC1c1ccccc1O` (configuration not stated), -0.54% (inactive).
As to `CC1CCN(c2ccc([N+](=O)[O-])cc2C(N)=O)CC1`, the inhibition is 1.09% (inactive).
`CCOc1ccccc1/C=N/NC(=O)CNC(=O)COc1ccccc1`: the inhibition is 1.01% (inactive).
As to `CN1CCN(S(=O)(=O)c2cccc(C(=O)N3CCc4ccccc43)c2)CC1`, the inhibition was 1.24% (inactive).
Consider `O=C(CSc1nc2ccccc2o1)N1c2ccccc2Sc2ccc(Cl)cc21`, for which the inhibition was 3.58% (inactive).
With `COc1ccc2c(CC(=O)OCC(=O)Nc3ccccc3[N+](=O)[O-])coc2c1` the figure was 10% (active); with `Cc1n[nH]c(=O)n1-c1ccc(C(C)C)cc1`, 0.86% (inactive).

The inhibition is the drop in the measured response relative to a control, in per cent.
